Values without a mark were called inactive. Calls come from the whole dose curve; as a rule, active = well fitted curve in the direction sought with a large enough effect; inconclusive = small, poorly fitted or top-dose-only effect, or another doubt; inactive = no such curve, though single readings can be large or run the other way.
test: Validation qHTS assay for inhibitors of Activation Induced Cytidine Deaminase (AID): UDG Counterscreen signal (AID 1347427); conditions: biochemical UDG counterscreen, fluorescence signal; series mostly up to 115 µM; activity, negative = inhibition: at the top concentration; note: 0% is about no effect
Method in brief: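 Fluorescence at 560 nm excitation, 665 nm emission reports UDG signal after 250 mM NaOH (2x) addition and 30 min. Enzymes (AID 1 uM, UDG 2 U/mL, at 4/3x) preincubated 10 min with compound, then 4 h with 4x 250 nM DJC20/DJC23 substrate at room temperature.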

| SMILES | activity, negative = inhibition [%] |
| --- | --- |
| O=C(O)c1cccnc1C(=O)O | 15.4 |
| c1ccc(CN2CCC3(CCCc4ccccc43)CC2)cc1 | -0.64 |
| N[C@@H](Cc1ccc(O)c(I)c1)C(=O)O | 13.6 |
| CCCn1c(=O)c(C)cn2nc(N)nc12 | 5.93 |
| c1ccc2nc(C3=NCCN3)ccc2c1 | 10.7 |
| CN1CCC2(CCN3CCc4c(oc5ccccc45)C3C2)N(C)C1=O (stereo not drawn) | 3.43 |
| CNC(=O)c1cc2c(cn1)[nH]c1ccccc12 | 4.51 |
| Cn1ccnc1 | 4.28 |
| COC(=O)C(C)(N)Cc1ccc(O)cc1 (stereo not drawn) | 6.84 |
| Cn1c(=O)c2[nH]c(-c3ccc(S(=O)(=O)O)cc3)nc2n(C)c1=O | 10.5 |
| CC1CCN=C(N)S1 (stereo not drawn) | 9.01 |
| Oc1ccc(Cn2cc[nH]c2=S)cc1 | 15.4 |
| Nc1nc2c(cnn2CCc2ccccc2)c2nc(-c3ccco3)nn12 | 3.57 |
| O=C(O)c1cc(=O)cc(C(=O)O)[nH]1 | 11.6 |
| CCc1ccc2c(-c3cccc(Cl)c3)nc(=O)n(CC)c2n1 | 14.1 |
| O=C(O)C1CCNCC1 | 5.59 |
| NC(N)=[N+]1CCc2ccccc2C1 | 12.2 |
| CC(=O)[C@H]1CCC2C3CC=C4C[C@@H](OS(=O)(=O)O)CC[C@]4(C)C3CC[C@@]21C (stereo partly drawn) | 13.3 |
| C=C1C(=O)O[C@@H]2[C@H]3O[C@]3(C)CCC=C(C)CC[C@@H]12 | 5.61 |
| Oc1cc2c(cc1O)C(c1ccccc1)CNCC2 (stereo not drawn) | 8.74 |
| C=CCn1c(=O)c2c(nc(-c3ccc(S(=O)(=O)O)cc3)n2C)n(C)c1=O | 8.6 |
| NC(=O)c1ccccc1 | -1.45 |
| CCCC(=O)NCCc1c2n(c3ccc(OC)cc13)CCCc1ccccc1-2 | -3.49 |

From PubChem BioAssay (NCATS)
